Bioassay records as filed in PubChem BioAssay.
Avidin fluor: green autofluorescence of compounds with avidin beads – biophysical, 488/530 nm, flow cytometry, artefact control, profiling panel; 0.38% of 220,000 active; compound fluorescence 488/530 nm; stronger effect = higher value; fluorescence (KMESF) at 10 µM; in the data active = fluorescence above about 47
EP2 mod: EP2 receptor modulators, cAMP readout, primary screen, cell-based, HTRF cAMP, PGE2 stimulation; Prostaglandin E2 receptor EP2 subtype (Homo sapiens), P43116; 0.83% of 260,000 active; EP2-expressing cells, cAMP HTRF FRET, PGE2 co-stimulation; induction, % at 25 µM;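 active = compounds whose cAMP rise, as percent of the full-agonist control response, exceeds 60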;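 note: rat C6 glioma line stably carrying human EP2 under a CMV promoter; the protocol text gives 20 µM as final concentration; 100% = response of wells given 1 µM PGE2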
Target sequence (P43116 whole entry, looked up): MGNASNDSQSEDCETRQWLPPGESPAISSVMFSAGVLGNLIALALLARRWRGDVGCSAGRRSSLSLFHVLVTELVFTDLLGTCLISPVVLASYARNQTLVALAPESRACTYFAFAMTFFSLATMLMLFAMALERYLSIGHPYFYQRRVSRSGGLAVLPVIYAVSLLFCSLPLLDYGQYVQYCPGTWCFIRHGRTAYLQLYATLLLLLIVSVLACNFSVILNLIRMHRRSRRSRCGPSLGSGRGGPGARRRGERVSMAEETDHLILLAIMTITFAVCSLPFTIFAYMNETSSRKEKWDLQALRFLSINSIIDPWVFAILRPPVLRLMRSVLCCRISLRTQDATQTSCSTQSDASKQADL
PGE2 EP2 inh: human EP2 receptor antagonists, primary screen, TR-FRET cAMP, C6 glioma cells; AID 1422, 2008; C6 glioma cells expressing human EP2; cells stimulated with saturating PGE2; Prostaglandin E2 receptor EP2 subtype (Homo sapiens), P43116; inhibition, % at 25 µM; 0.52% of 260,000 active;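 active = percent inhibition above 40 after rounding to a whole number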;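 note: rat C6 glioma host cells with rolipram phosphodiesterase inhibitor present; the protocol text gives 20 µM as final concentration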
Efa HMGR inh: inhibitors of E. faecalis class II HMGR, primary screen, biochemical, Enterococcus faecalis. HMG-CoA reductase (Enterococcus faecalis, mvaE). purified E. faecalis HMGR, NADPH absorbance 340 nm kinetic. inhibition, % at 10 µM. 0.41% of 190,000 active. AID 1066, 2008;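 active = inhibition above a set limit, the median over all tested compounds plus 3 SD, cut at about 9.5% in these data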;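 note: enzyme runs in reverse so mevalonate oxidation gives rising NADPH absorbance; 0% = complete reaction with DMSO and 100% = background rate lacking mevalonate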
GSH fluor: compound fluorescence on glutathione beads, profiling panel, artefact control, biophysical, 488/530 nm, flow cytometry; GSH beads flow cytometry, compound fluorescence 488/530 nm; stronger effect = higher value; fluorescence (KMESF) at 10 µM; 0.25% of 190,000 active; in the data active = fluorescence above about 89;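 note: glutathione beads carrying GST-tagged Bcl family fusion proteins plus one bare bead set; values are compound well signal with DMSO vehicle wells as background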
An asterisk follows results filed as active; . = no result shown; ! = repeats disagree. Compounds with a hit are over-represented: about 2.1% of the library has one in this group of screens.

SMILES	Avidin fluor	EP2 mod	PGE2 EP2 inh	Efa HMGR inh	GSH fluor
CCN(C(=O)c1ccccc1)c1ccc([N+](=O)[O-])cc1	2	4	4	0	10
CN1CCCc2cc(CN3CCc4c(nc(N5CCOCC5)[nH]c4=O)C3)ccc21	.	-44	.	.	.
CCCCCn1c(Sc2nc3ccccc3s2)nc2c1c(=O)[nH]c(=O)n2C	8	63*	7	-2	7
COc1ccc(OCC(=O)O/N=C(\N)Cc2ccc(Cl)cc2)cc1	54*	-16	9	-5	22
CSc1snc(SCC(N)=O)c1C#N	8	34	16	-3	15
CSc1ccccc1NC(=O)CCSc1nc(-c2ccc3c(c2)OCO3)cc(C(F)(F)F)n1	.	-57	5	.	.
O=C(NC1CCCCC1)C(c1ccccc1F)N(Cc1ccco1)C(=O)Cc1cccs1 (stereo unspecified)	.	63*	12	.	.
NC(=O)c1ccc(N2CCCC2)c(N)c1	.	1	12	.	.
CC(C)c1nc2sc3c(NCc4ccccc4)ncnc3c2c2c1COC(C)(C)C2	6	38	7	-5	50
Clc1cccc(CN2CCC(Cc3ccccc3)CC2)c1	8	-13	8	14*	26
CN(CCc1ccccn1)c1ccc2c(c1)C(=O)c1ccccc1-2	.	-63	75*	.	.
CC(C)(C)OC(=O)N[C@@H](Cc1ccccc1)c1nnc(S(=O)(=O)Cc2ccccc2)o1	8	17	3	5	9
CCOc1ccc2[nH]c3c(N4CCc5ccccc5C4)ncnc3c2c1	7	-52	44*	.	.
CCCNC(=O)CN1C(=O)NC(CCc2ccccc2)C1=O (stereo unspecified)	23	15	5	12*	11
N/C(=N\OC(=O)c1cccs1)c1ccccc1	51*	-38	7	-3	5
CCOc1ccc(C(=O)Nc2cc(-c3nc4ccccc4[nH]3)ccc2C)cc1[N+](=O)[O-]	65*	-5	16	-2	26
Cc1ccc(S(=O)(=O)N2c3ccccc3OCC2c2ccccc2)cc1 (stereo unspecified)	9	46	5	-5	12
Cc1ccc(OCC(=O)Nc2ccccc2-c2ccccc2)cc1	23	60	-2	.	15
C=CCSC1=N/C(=C\c2sccc2C)C(=O)S1	12	64*	5	-7	25
Nc1nc2ccc(Cc3nc4ccccc4[nH]3)cc2s1	.	-72	10	.	.
C=CCn1c(=O)c(C(=O)Nc2cccc(F)c2)c(O)c2ccccc21	.	19	10	.	.
Cc1nc2ccc(NC(=O)N(C)c3ccccc3)cc2s1	3	-15	4	0	17
COc1ccc2nc3cc(Cl)ccc3c(Nc3ccc(O)c(CN4CCN(C)CC4)c3)c2c1	.	-34	90*	.	.
CCOC(=O)c1cnc(-n2nc(C)cc2C)nc1Nc1ccc(N(C)C)cc1	23	62*	7	-9	6
Cc1nnc(NC(=O)CSc2nc(Cc3ccccc3)nc3ccccc23)s1	.	10	10	.	.
SMILES	Avidin fluor	EP2 mod	PGE2 EP2 inh	Efa HMGR inh	GSH fluor
COc1ccc(CN(Cc2cccn2C)S(=O)(=O)c2ccc(C)cc2)cc1	8	72*	7	.	.
N#Cc1cc2cc3c(cc2nc1SCC(=O)NCc1ccccc1)OCCO3	.	48	43*	.	.
CCn1c(=O)c(C(=O)NCc2ccccc2OC)c(O)c2ccccc21	.	62*	14	.	.
COc1ccc(-c2nc(-c3ccccc3)nc(N3CCN(C)CC3)c2C#N)cc1	51*	0	4	-6	13
O=C(NCc1ccncc1)C12CC3CC(CC(C3)C1)C2	9	-5	2	0	19
COc1cccc(N=C2SC(C(=O)Nc3ccccc3F)CC(=O)N2C)c1 (stereo unspecified)	15	-19	163*	-6	23
CCCNC(=O)COC(=O)CCC(=O)c1ccc(F)cc1	8	-7	13	-5	26
CCC(C)(C)n1nnnc1C(c1cccnc1)N1CCC(Cc2ccccc2)CC1 (stereo unspecified)	10	-31	6	4	16
Cc1ccc(C)c(N2CCN(Cc3nnnn3C3CCCCC3)CC2)c1	5	61*!	9	0	59
COc1ccc(-c2ccc(=O)n(C3CCN(C(=O)c4ccco4)CC3)n2)cc1F	.	16	.	.	.
c1ccc2c(c1)nc(N1CCCCCC1)c1ccccc12	5	63*	7	.	.
Cn1cc(CN2CCN(c3ncccn3)CC2)c(-c2cccc(Cl)c2)n1	8	-4	5	9.6*	11
Cc1cc(C)c(NC(=O)CSc2nnc3c4c5c(sc4nc(C)n23)CCCC5)c(C)c1	.	-18	6	.	.
CC(=O)O[C@@H]1CC[C@]2(C)C(=C[C@H]([C@@H]3C=C4C[C@@H](OC(C)=O)CC[C@]4(C)C4=C3[C@@H]3C[C@@H]5O[C@@]6(CC[C@H](C)CO6)[C@@H](C)[C@@H]5[C@@]3(C)CC4)C3=C2CC[C@@]2(C)[C@@H]4[C@@H](C)[C@]5(CC[C@H](C)CO5)O[C@@H]4C[C@H]32)C1	.	20	40*	.	.
Cc1ccc(Cn2nnc3c(=O)n(CC(=O)NCc4ccco4)cnc32)cc1	5	31	11	20*	14
C=CCn1c(=O)c(C(=O)NCC)c(O)c2ccccc21	.	70*	-1	.	.
CC1C/C=C/C=C/C=C/C=C/C(O[C@@H]2O[C@H](C)[C@@H](O)[C@H](N)[C@@H]2O)CC2OC(O)(CC(O)CC3OC3/C=C/C(=O)O1)CC(O)C2C(=O)O (stereo partly specified)	.	29	.	.	18
O=S(=O)(O)c1cc(N=Nc2cccc3ccccc23)c(O)c2ncccc12	.	-3	38	.	.
Cc1ccc(N=Nc2c(O)c(S(=O)(=O)O)cc3cc(S(=O)(=O)O)ccc23)c(C)c1	.	10	42*	.	.
COc1cc(OC)c(C(C)=O)c(O)c1C	.	21	5	.	.
O=C(CSc1nnc(COc2cccc3cccnc23)o1)N1CCCC1	10	8	10	12*	18
COC(=O)CSc1nsc(SCC(=O)OC)c1C#N	52*	28	13	0	10
C[C@H]1CC(C)(C)C[C@@](OCCN2CCCCC2)(c2ccccc2)C1	.	7	53*	.	.
NC(N)=NC(N)=Nc1ccccc1	.	0	7	.	.
COc1ccc(C2=Nn3c(nnc3-c3ccccn3)SC2)cc1OC	12	42	2	-1	9
Cc1cccc2cc(C#N)c(N3CCC(C)CC3)nc12	.	77*	12	.	.
Cc1occc1-c1nnc(SCC(=O)N2CCCCC2)n1Cc1ccccc1	.	-24	5	.	.
Cc1[nH]c2ccccc2c1-c1cc(-c2cc(-c3c(C)[nH]c4ccccc34)nc(N)n2)nc(N)n1	.	1	42*	.	.
Cc1nc([N+](=O)[O-])c(Br)n1CC(=O)c1cccc([N+](=O)[O-])c1	22	-20	5	16*	26
CCc1c(C)sc(NC(=O)CSc2nc(-c3ccc(OC)cc3)cc(C(F)(F)F)n2)c1C#N	.	-8	7	.	.
